Data published in PubChem BioAssay (Tox21).
Several values for one entry are separate records, joined by “and”; a condition that tells them apart may be missing. Equal values may be shown once. Inconclusive results are not listed. Entries that show only a call come without a potency. More than one record can exist for a structure, and the calls need not agree. Activity calls are given as the source filed them. Unless noted, calls come from the whole dose curve; as a rule, active = well fitted curve in the direction sought with a large enough effect in the repeat runs; inconclusive = weak or mixed curves; inactive = no such curve, though single readings can be large; an effect the other way counts as inactive or inconclusive.

How the values were obtained:
[1] = A CellTox Green Cytotoxicity Assay to monitor cytotoxicity in HEK293 cells - 32 hour (AID 1224881); note: nearly all actives have a fitted effect of over 40% in size; note: potency is the fitted concentration of half-maximal effect
Method in brief: (§1)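 Real-time, in one plate: 600 HEK293 cells/well with dead-cell DNA dye, pinned compound after 5 h, 37 C incubation over 40 h; viable cells give no appreciable fluorescence.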

[2] = A CellTox Green Cytotoxicity Assay to monitor cytotoxicity in HepG2 cells - 0 hour (AID 1224882); note: nearly all actives have a fitted effect of over 35% in size
Method in brief: (§2)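 Cytotoxicity was tracked as dead-cell DNA fluorescence in HepG2 cells treated with test compounds at 37 C; each time-point value comes from one kinetic series spanning 0, 8, 16, 24, 32 and 40 h.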

[3] = A CellTox Green Cytotoxicity Assay to monitor cytotoxicity in HepG2 cells - 32 hour (AID 1224883); note: nearly all actives have a fitted effect of over 50% in size; note: potency is the fitted concentration of half-maximal effect
Method in brief: as §2

[4] = A CellTox Green Cytotoxicity Assay to monitor cytotoxicity in HEK293 cells - 8 hour (AID 1224884); note: nearly all actives have a fitted effect of over 35% in size; note: potency is the fitted concentration of half-maximal effect
Method in brief: as §1

[5] = qHTS RealTime-Glo MT Cell Viability Assay in HepG2 cells - 16 hour (AID 1224885); note: nearly all actives have a fitted effect of over 50% in size
Method in brief: (§3)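 Cells + NanoLuc/prosubstrate dispensed (600 cells/well) → 5 h at 37 C/5% CO2 → compounds in DMSO transferred → 40 h incubation at 37 C, luminescence read at 0, 8, 16, 24, 32, 40 h.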

[6] = qHTS RealTime-Glo MT Cell Viability Assay in HEK293 cells - 8 hour (AID 1224887); note: nearly all actives have a fitted effect of over 50% in size; note: potency is the fitted concentration of half-maximal effect
Method in brief: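 Kinetic, non-lysing viability readout. Seed HEK293 (600/well) with reagent, incubate 5 h at 37 C/5% CO2, pin 23 nL compound in DMSO, incubate at 37 C, read luminescence at 0, 8, 16, 24, 32, 40 h.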

[7] = A CellTox Green Cytotoxicity Assay to monitor cytotoxicity in HepG2 cells - 8 hour (AID 1224890); note: nearly all actives have a fitted effect of over 45% in size; note: potency is the fitted concentration of half-maximal effect
Method in brief: as §2

[8] = biological target: Estrogen receptor (Homo sapiens) (UniProt P03372); assay: qHTS assay to identify small molecule antagonists of the estrogen receptor alpha (ER-alpha) signaling pathway using the BG1 cell line in the presence of 0.1 nM 17-beta-estradiol (AID 1259244); note: nearly all actives have a fitted effect of over 50% in size; note: potency is the fitted concentration of half-maximal effect
Method in brief: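 Luciferase signal from VM7Luc4E2 ERE-reporter cells, co-dosed with test compound and 0.1 nM final 17beta-estradiol for 22 h, read with ONE-Glo.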

[9] = qHTS assay to identify small molecule HDAC inhibitors (AID 1259364); note: potency is the fitted concentration of half-maximal effect;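 note: wild-type HCT-116 cells with endogenous class I/II HDAC activity; nearly all actives have a fitted effect of over 45% in size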
Method in brief: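 HCT-116 wt cells, 1,500/well, overnight attach. Compounds (DMSO) 2 h, 37 °C. HDAC-Glo I/II, 30 min RT. Luminescence.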

[10] = qHTS assay to identify small molecule HDAC inhibitors - cell viability counter screen (AID 1259365)
Method in brief: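 Viability readout: CellTiter-Glo luminescence. Wild-type HCT-116 cells, 2hr compound treatment following overnight attachment at 37 C.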

[11] = qHTS assay to identify small molecule agonists of the sonic hedgehog signaling (Shh) pathway (AID 1259368; calls by dose curve;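 note: NIH/3T3-derived 3T3Gli1-Luc cells carrying a stable Gli1-driven firefly luciferase reporter; series mostly up to about 92 µM; nearly all actives have a fitted effect of over 15% in size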)
Method in brief: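 Following a 24 hr incubation with DMSO-dissolved compounds at 37 C, 5% CO2, Gli1-Luc NIH/3T3-derived cells received luciferase reagent for 30 min at room temperature prior to luminescence measurement.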

[12] = A CellTox Green Cytotoxicity Assay to monitor cytotoxicity in HEK293 cells - 16 hour (AID 1224888); note: nearly all actives have a fitted effect of over 35% in size; note: potency is the fitted concentration of half-maximal effect
Method in brief: as §1

[13] = qHTS assay to identify small molecule antagonists of the estrogen receptor alpha (ER-alpha) signaling pathway using the BG1 cell line in the presence of 0.1 nM 17-beta-estradiol - cell viability counter screen (AID 1259241); note: nearly all actives have a fitted effect of over 40% in size
Method in brief: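 The cell line endogenously expresses full-length ER-alpha and carries four EREs driving luciferase. Cells are cultured 5 days hormone-free, treated 22 hr with compounds and 0.1 nM estradiol, then viability is read by fluorescence.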

[14] = qHTS assay to identify small molecule antagonists of the androgen receptor (AR) signaling pathway using the MDA cell line in the presence of 0.5 nM R1881 - cell viability counter screen (AID 1259242); note: nearly all actives have a fitted effect of over 45% in size; note: potency is the fitted concentration of half-maximal effect
Method in brief: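 Cells seeded at 3,000/well and allowed 5 hr at 37C, 0% CO2 before compound transfer and R1881 (0.5 nM final) addition; 16 hr later, live-cell protease fluorescence indicated cytotoxicity.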

[15] = qHTS assay to identify small molecule phospholipidosis (PLD) inducers (AID 1259344; active = well fitted curve in the direction sought with a large enough effect; an effect the other way counts as inactive or inconclusive)
Method in brief: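 Phospholipid accumulation was scored by imaging: fixed, Hoechst-counterstained HepG2 cells stained with LipidTOX Red after 24 h compound exposure at 37 C. Read-outs were pit count and pit intensity per well or per cell, with amiodarone and DMSO controls.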

[16] = qHTS assay to identify small molecule agonists of the sonic hedgehog signaling (Shh) pathway - cell viability counter screen (AID 1259366); note: nearly all actives have a fitted effect of over 50% in size; note: potency is the fitted concentration of half-maximal effect
Method in brief: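 Viability measured fluorometrically (CellTiter-Fluor, 1hr, 37C) in 3T3 Gli1-Luc reporter cells after 23hr compound exposure within a 24hr incubation at 37C/5% CO2.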

[17] = qHTS assay to identify small molecule antagonists of the sonic hedgehog signaling (Shh) pathway - cell viability counter screen (AID 1259367); note: nearly all actives have a fitted effect of over 55% in size; note: potency is the fitted concentration of half-maximal effect
Method in brief: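 Viability was read by CellTiter-Fluor fluorescence in the same wells, reagent added 23 hr into compound treatment and incubated 1 hr at 37C. The 3T3 Gli1-Luc reporter cells (2,000/well) received conditioned medium after compound and ran 24 hr.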

[18] = qHTS RealTime-Glo MT Cell Viability Assay in HEK293 cells - 24 hour (AID 1224886); note: nearly all actives have a fitted effect of over 50% in size; note: potency is the fitted concentration of half-maximal effect
Method in brief: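 Tox21 10K qHTS, HEK293, 600 cells/well, RealTime-Glo reagent co-dispensed with cells; 5 h preincubation, compound by pintool, 37 C, luminescence at 0–40 h.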

[19] = qHTS RealTime-Glo MT Cell Viability Assay in HepG2 cells - 0 hour (AID 1224889); note: nearly all actives have a fitted effect of over 50% in size; note: potency is the fitted concentration of half-maximal effect
Method in brief: as §3

[20] = biological target: Androgen receptor (Homo sapiens) (UniProt P10275); assay: qHTS assay to identify small molecule antagonists of the androgen receptor (AR) signaling pathway using the MDA cell line in the presence of 0.5 nM R1881 (AID 1259243)
Method in brief: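 Luminescence from an AR/GR-responsive MMTV-luciferase construct in MDA-kb2 breast carcinoma cells, read 30 min after ONE-Glo, following 16 hr co-treatment with compounds and 0.5 nM R1881.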

Sequence of Androgen receptor (Homo sapiens) (P10275 whole entry, looked up): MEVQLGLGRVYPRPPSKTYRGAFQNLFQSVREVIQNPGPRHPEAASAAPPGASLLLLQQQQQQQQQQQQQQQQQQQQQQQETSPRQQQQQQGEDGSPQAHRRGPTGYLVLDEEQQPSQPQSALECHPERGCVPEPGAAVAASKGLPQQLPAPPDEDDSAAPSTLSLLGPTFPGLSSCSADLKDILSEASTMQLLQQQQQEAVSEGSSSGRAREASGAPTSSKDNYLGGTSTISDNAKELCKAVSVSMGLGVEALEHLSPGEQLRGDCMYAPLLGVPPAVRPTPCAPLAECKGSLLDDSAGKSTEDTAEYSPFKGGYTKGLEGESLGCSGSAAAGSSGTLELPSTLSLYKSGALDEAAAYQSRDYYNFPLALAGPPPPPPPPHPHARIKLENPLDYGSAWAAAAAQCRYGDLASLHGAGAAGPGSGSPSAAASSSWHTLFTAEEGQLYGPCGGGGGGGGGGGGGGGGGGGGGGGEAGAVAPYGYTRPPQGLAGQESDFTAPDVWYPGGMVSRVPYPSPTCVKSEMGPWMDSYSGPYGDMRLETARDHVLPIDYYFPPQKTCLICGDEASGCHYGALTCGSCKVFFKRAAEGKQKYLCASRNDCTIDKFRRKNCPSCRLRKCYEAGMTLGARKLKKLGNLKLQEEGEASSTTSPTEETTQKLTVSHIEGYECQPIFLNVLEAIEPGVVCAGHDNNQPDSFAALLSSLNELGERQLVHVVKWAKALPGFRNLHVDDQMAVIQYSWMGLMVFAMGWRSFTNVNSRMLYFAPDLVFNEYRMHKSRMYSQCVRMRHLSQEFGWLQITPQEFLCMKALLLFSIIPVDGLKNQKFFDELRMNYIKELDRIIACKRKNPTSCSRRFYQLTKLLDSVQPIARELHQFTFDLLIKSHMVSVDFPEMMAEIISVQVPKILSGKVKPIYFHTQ
Sequence of Estrogen receptor (Homo sapiens) (P03372 whole entry, looked up): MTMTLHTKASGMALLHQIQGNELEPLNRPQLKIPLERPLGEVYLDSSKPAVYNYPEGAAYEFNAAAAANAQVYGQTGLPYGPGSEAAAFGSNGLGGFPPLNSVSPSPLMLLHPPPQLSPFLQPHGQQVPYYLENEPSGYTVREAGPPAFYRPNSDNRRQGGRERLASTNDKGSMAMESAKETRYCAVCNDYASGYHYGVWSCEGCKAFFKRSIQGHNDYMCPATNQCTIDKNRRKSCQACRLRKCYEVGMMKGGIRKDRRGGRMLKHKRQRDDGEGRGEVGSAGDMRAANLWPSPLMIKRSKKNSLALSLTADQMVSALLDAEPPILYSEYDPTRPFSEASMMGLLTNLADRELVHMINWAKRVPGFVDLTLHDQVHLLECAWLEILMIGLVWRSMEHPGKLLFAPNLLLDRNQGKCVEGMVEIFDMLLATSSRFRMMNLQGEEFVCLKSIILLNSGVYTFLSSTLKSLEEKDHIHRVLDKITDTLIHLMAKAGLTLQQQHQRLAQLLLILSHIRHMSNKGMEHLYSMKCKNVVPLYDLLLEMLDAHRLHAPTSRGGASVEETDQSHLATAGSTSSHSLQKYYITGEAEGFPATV

Structure (SMILES) | Potency [1] | Potency [2] | Potency [3] | Potency [4] | Potency [5] | Potency [6] | Potency [7] | Potency [8] | Potency [9] | Potency [10] | Potency [11] | Potency [12] | Potency [13] | Potency [14] | outcome [15] | Potency [16] | Potency [17] | Potency [18] | Potency [19] | Potency [20]
NC1CCC(CC2CCC(N)CC2)CC1 (configuration not stated) | inactive | inactive | inactive | inactive | inactive | inactive | inactive | inactive | inactive | inactive | inactive |  |  |  |  |  |  |  |  | 
CC(C)c1c(CN(C)C(C)Cc2ccccc2)n(C)n(-c2ccccc2)c1=O (configuration not stated) | inactive | inactive | inactive | inactive | inactive |  | inactive | inactive | inactive | inactive | inactive | inactive | inactive | inactive | inactive | inactive | inactive |  |  | 
[O]=[Cr](=[O])([OH])[O][Cr](=[O])(=[O])[OH] | inactive | inactive | 12.4 µM (active) | inactive |  |  | inactive |  | inactive | inactive | inactive | inactive | inactive | inactive | inactive | 30.9 µM (active) and 30.6 µM (active) | 21.9 µM (active) and 30.6 µM (active) | 12.4 µM (active) and 6.9 µM (active) | inactive | 30.9 µM (active) and 54.4 µM (active)
O=C1C(Cl)=C(Cl)C(=O)C(Cl)=C1Cl | 21.8 µM (active) and 21.9 µM (active) | inactive | 21.8 µM (active) and 19.5 µM (active) | inactive |  |  | 21.9 µM (active) | inactive | inactive | inactive | inactive | inactive | inactive | 48.4 µM (active) |  | 24.2 µM (active) and 24.3 µM (active) | 60.9 µM (active) and 24.3 µM (active) | 24.5 µM (active) and 21.9 µM (active) | 9.74 µM (active) and 12.3 µM (active) | 27.2 µM (active) and 24.3 µM (active)
CCCCCCCc1ccc(O)cc1 | 43.6 µM (active) | inactive | 21.9 µM (active) |  | inactive | 6.17 µM (active) | 24.5 µM (active) | inactive | inactive | inactive | inactive | 43.6 µM (active) | inactive | inactive |  |  |  | 12.3 µM (active) | inactive | 27.3 µM (active)
COC(=O)N(OC)c1ccccc1COc1ccn(-c2ccc(Cl)cc2)n1 | inactive | inactive | inactive | inactive | inactive |  | inactive | 686 nM (active) | inactive | inactive | inactive | inactive |  | 2.17 µM (active) |  | inactive | inactive |  | inactive | 
CO/N=C(\C(=O)OC)c1ccccc1CO/N=C(\C)c1cccc(C(F)(F)F)c1 | inactive | inactive | inactive | inactive | inactive |  | inactive |  | inactive | inactive | inactive | inactive |  |  |  |  | inactive |  | inactive | 
COC(=O)c1cc(Oc2ccc(Cl)cc2Cl)ccc1[N+](=O)[O-] | inactive | inactive | inactive | inactive | inactive |  | inactive |  | inactive | inactive |  |  | inactive | inactive |  | inactive | inactive |  | inactive | 
C[C@]12C/C(=C/O)C(=O)C[C@@H]1CC[C@@H]1[C@@H]2CC[C@@]2(C)[C@H]1CC[C@]2(C)O | 44.1 µM (active) and inactive | inactive |  | inactive | inactive | inactive | inactive | inactive | inactive | inactive | inactive | inactive | inactive | inactive | inactive | 55 µM (active) and 21.1 µM (active) | 61.7 µM (active) | 49.4 µM (active) and inactive | inactive | 
Clc1ccc(C(Cl)(Cl)Cl)cc1Cl | 33.9 µM (active) | inactive | 47.9 µM (active) | 42.7 µM (active) |  | 30.2 µM (active) | 47.9 µM (active) |  | 15 µM (active) | inactive | inactive | 38.1 µM (active) | inactive | inactive |  | inactive | inactive | 33.9 µM (active) | inactive | 
COc1ccc(Cc2nccc3cc(OC)c(OC)cc23)cc1OC | inactive | inactive | inactive | inactive |  |  | inactive |  | inactive | inactive | inactive | inactive | inactive |  | inactive |  | inactive | 4.77 µM (active) | inactive | 6.68 µM (active)
CC(C)(C)c1ccc(OP(=O)(Oc2ccccc2)Oc2ccccc2)cc1 | inactive | inactive | inactive | inactive | inactive |  | inactive | inactive | inactive | inactive | inactive | inactive |  | inactive |  | inactive | inactive |  | inactive | 
CC(C)N(C(=O)CCl)c1ccccc1 | inactive | inactive | 49 µM (active) | inactive |  | inactive | inactive | 27.3 µM (active) and 54.5 µM (active) | inactive | inactive |  | inactive | inactive |  |  | 68.6 µM (active) and 9.69 µM (active) | 30.6 µM (active) and 24.3 µM (active) | 49 µM (active) | inactive | 19.3 µM (active)
Cc1ccccc1OP(=O)(Oc1ccccc1C)Oc1ccccc1C | inactive | inactive | inactive | inactive | inactive |  | inactive | inactive | inactive | inactive |  |  | inactive | inactive |  | inactive |  |  | inactive | 48.8 µM (active)
CC1(C)C(C=C(Cl)Cl)C1C(=O)OC(C#N)c1ccc(F)c(Oc2ccccc2)c1 (configuration not stated) | inactive | inactive | inactive | inactive |  |  | inactive | inactive | inactive | inactive | inactive | inactive | inactive | inactive |  | inactive | inactive | inactive | inactive | 
